Measured values from PubChem BioAssay (NCATS).
Values joined by “and” are separate entries in the source; they are usually repeats but may differ in a detail not shown here. Identical values can stand only once. Active and inactive are the calls of the source. Where a call stands in place of a potency, no number is given. The call rests on the fitted dose curve; in most records, active means well fitted activation curve with a large enough effect; inconclusive means small, poorly fitted or top-dose-only effect; inactive means no such curve, though single readings can be large or run the other way.

biological target: Cytochrome P450 3A4 (Homo sapiens) (UniProt P08684); assay: qHTS Assay for Activators of Cytochrome P450 3A4 (AID 885); conditions: recombinant CYP3A4, Luciferin-PPXE luminescence, 60 min; series mostly up to 57.1 µM; further: nearly all actives have a fitted effect of over 65% in size
Sequence (P08684 whole entry, looked up): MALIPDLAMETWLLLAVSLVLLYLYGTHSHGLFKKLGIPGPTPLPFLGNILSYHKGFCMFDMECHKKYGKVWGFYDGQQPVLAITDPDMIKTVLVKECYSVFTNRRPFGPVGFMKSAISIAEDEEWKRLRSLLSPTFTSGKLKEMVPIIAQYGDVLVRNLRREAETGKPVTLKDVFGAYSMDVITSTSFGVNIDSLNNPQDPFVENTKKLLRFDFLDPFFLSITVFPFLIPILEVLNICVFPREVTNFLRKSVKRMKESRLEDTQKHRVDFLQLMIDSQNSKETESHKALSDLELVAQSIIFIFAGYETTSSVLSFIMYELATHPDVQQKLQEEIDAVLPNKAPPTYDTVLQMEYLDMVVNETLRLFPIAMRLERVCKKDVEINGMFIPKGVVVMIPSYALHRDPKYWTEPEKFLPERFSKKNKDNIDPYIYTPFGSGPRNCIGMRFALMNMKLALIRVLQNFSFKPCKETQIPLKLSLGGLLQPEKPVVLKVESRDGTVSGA
Method: NIH Molecular Libraries Screening Centers Network [MLSCN]
NIH Chemical Genomics Center [NCGC]
The P450 gene superfamily is involved in the metabolism and clearance of xenobiotics. This assay used human CYP3A4 to measure the dealkylation of luciferin-6' phenylpiperazinylyl (Luciferin-PPXE; […]) to luciferin. The luciferin is then measured by luminescence after the addition of a luciferase detection reagent. Luciferin-PPXE concentration in the assay was equal to its KM for CYP3A4. Inhibitors and some substrates limit the production of luciferin, and decrease measured luminescence; activators increase the production of luciferin and luminescence.
NCGC Assay Protocol Summary:
Two uL of enzyme and substrate mix (final concentrations: 20nM CYP3A4, 25uM Luciferin-PPXE, 200mM KPO4) were dispensed into a white, solid bottom 1536-well microtiter plate. 23nL of compound was transferred by a pin tool. The plate was incubated at RT for 10 min. Two uL of an NADPH regeneration solution (Promega supplied reagent) was dispensed and the reaction was allowed to continue for 60 min at RT. Then the reaction was stopped by reconstituted luciferin detection buffer. After another 20 min of incubation the plate was read on the ViewLux (Perkin Elmer) at 60 sec exposure and 2x2 binning. This protocol was carried out with Promega-Glo reagents and further information can be found at http://www.promega.com/tbs/tb325/tb325.pdf. Data were normalized to the to AC100 inhibition (57 uM ketoconazole).
Keywords: P450, CYP2D6, Luciferase, MLSMR, MLSCN, NIH Roadmap, qHTS, NCGC
Potency means the concentration at half of the fitted maximal effect.

| SMILES | Potency |
| --- | --- |
| CN(C)CCOC(=O)COc1ccc(Cl)cc1 | inactive |
| Cc1nc2ccccn2c(=O)c1CCN1CCC(C(=O)c2ccc(F)cc2)CC1 | inactive |
| Cc1ccc(Cl)c(Nc2ccccc2C(=O)O)c1Cl | 20 µM (active) and 12.6 µM (active) and 25.1 µM (active) |
| COc1ccc(CN(CCN(C)C)c2ccccn2)cc1 | inactive |
| CCOC(=O)c1cnc2c(cnn2CC)c1NN=C(C)C | inactive |
| O=C1NCN(c2ccccc2)C12CCN(CCCC(c1ccc(F)cc1)c1ccc(F)cc1)CC2 | inactive |
| NC(N)=NC(=O)Cc1c(Cl)cccc1Cl | inactive |
| O=C(CCNNC(=O)c1ccncc1)NCc1ccccc1 | inactive |
| COC(=O)[C@H]1[C@H]2C[C@@H]3c4[nH]c5cc(OC)ccc5c4CCN3C[C@H]2C[C@@H](OC(=O)c2cc(OC)c(OC)c(OC)c2)[C@@H]1OC | inactive |
| CCCCCCCC/C=C\CCCCCCCC(=O)NCc1ccc(O)c(OC)c1 | inactive |
| C[n+]1cc2c3c(ccc2c2ccc4cc5c(cc4c21)OCO5)OCO3 | inactive |
| CCO/C([O-])=N/c1c[n+](N2CCOCC2)no1 | inactive |
| COC(=O)[C@@H](N)Cc1ccc(O)c(O)c1 | inactive |
| CN(C(=O)CCCOc1ccc2[nH]c(=O)ccc2c1)C1CCCCC1 | inactive |
| c1cnc(N2CCN(Cc3ccc4c(c3)OCO4)CC2)nc1 | inactive |
| C[C@]12C=CC(=O)C=C1CC[C@H]1[C@@H]3C[C@@H](O)[C@](O)(C(=O)CO)[C@@]3(C)C[C@H](O)[C@@]12F | inactive |
| COc1cc2c(cc1OC)-c1cc(=Nc3c(C)cc(C)cc3C)n(C)c(=O)n1CC2 | inactive |
| CC1=NS(=O)(=O)c2cc(Cl)ccc2N1 | inactive |
| N[C@@H](COP(=O)(O)O)C(=O)O | inactive |
| CN1CCN(C2=Nc3ccccc3Oc3ccc(Cl)cc32)CC1 | inactive |
| CCCCNc1c(C(=O)OCC)c(C)nc2c1cnn2CC | inactive |
| CCCC(C(=O)OCCN(CC)CC)(c1ccccc1)c1ccccc1 | inactive |
| OCCN1CCN(CCCN2c3ccccc3C=Cc3ccccc32)CC1 | inactive |
| Cc1nc2sccn2c(=O)c1CCN1CCC(=C(c2ccc(F)cc2)c2ccc(F)cc2)CC1 | inactive |
| CCN1CCc2nc(N)oc2CC1 | inactive |
| c1cc(CN2CCCCC2)cc(OCCCNc2nc3ccccc3s2)c1 | inactive |
| Brc1c(NC2=NCCN2)ccc2nccnc12 | inactive |
| C[C@]12CCC(=O)C=C1CC[C@@H]1[C@@H]2C(=O)C[C@@]2(C)[C@H]1CC[C@]2(O)C(=O)CO | inactive |
